Bioassay records (PubChem BioAssay)
WT yeast gro inh: growth inhibition of WT strain, primary screen, mitochondrial fusion inhibitor project, WT and mutant strains, chemical genetic; mitochondrial fusion phenotypic screen; inhibition, % at 10 µM; actives 2.1% (n = 190,000); in the data active = inhibition above about 58%; tested in S. cerevisiae
Lmaj promast: Leishmania major promastigote growth inhibition, primary screen | Leishmania major promastigotes, resazurin fluorescence viability | inhibition, % at 10 µM | actives 9% (n = 200,000) | AID 1063, 2008; in the data active = inhibition above about 50%;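 also: promastigotes grown with compound for 44 hours at 28 °C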
CHOP inh: inhibitors of CHOP promoter induction, primary screen, cell-based, unfolded protein response, luciferase reporter | CHO-K1 CHOP-promoter luciferase, tunicamycin-induced, 15-18 h | inhibition, % at 10 µM | actives 3.8% (n = 220,000) | AID 2732, 2010;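 active = compounds that reduced the stress-induced luciferase reporter signal by more than about 70% of percent inhibition, limit read from the data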;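 also: 0% = tunicamycin plus vehicle and 100% = wells without tunicamycin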
Arbovirus anti: antivirals against arbovirus infection, primary screen, cell-based, full library, 10K replicate subset. actives 0.37% (n = 200,000). inhibition, % at 10 µM. arbovirus infection cell-based antiviral screen; in the data active = inhibition above about 30%
CHOP confirm: retest of CHOP induction inhibitors, confirmation, cell-based | actives 45% (n = 2,100) | inhibition, % at 10 µM | CHO-CHOP promoter luciferase reporter, tunicamycin-induced, luminescence | shares compounds with CHOP inh;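 active = mean of three repeat readings of reporter signal inhibition above a set limit, cut at about 70% in these data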;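 also: 0% = tunicamycin plus vehicle and 100% = wells lacking tunicamycin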
* = called active by the depositor; . = no result given. Sampled rows, rich in hits. Any-hit rate of the full collection: about 12%.

SMILES | WT yeast gro inh | Lmaj promast | CHOP inh | Arbovirus anti | CHOP confirm
O=C1CC(c2ccccc2)CC(O)=C1C=NCc1ccc(Cl)cc1 (centres undefined) | 13 | -5 | 61 | 2 | .
CCOc1cccc(C(=O)Nc2cccc(-c3nnc(-c4ccc(C)cc4)o3)c2)c1 | 1 | -1 | 105* | -39 | 103*
CC1CN=C(N(C(=O)Nc2ccccc2)C(C)c2ccccc2)S1 (centres undefined) | . | . | 12 | . | .
COC(=O)c1ccc(-c2sc3nc(N4CCOCC4)c4c(c3c2N)CC(C)(C)OC4)o1 | -4 | -7 | 102* | 0 | -146
O=C(C[n+]1ccccc1)Nc1ccc(Oc2ccccc2)cc1 | 7 | 17 | -3 | 5 | .
CCOc1ccc(NC(=NCc2ccc3c(c2)OCO3)SC2CC(=O)N(c3ccc(OCC)cc3)C2=O)cc1 (centres undefined) | 2 | 4 | 98* | -21 | 30
CCc1ccc(-c2nc(CSCC(=O)NCc3ccco3)c(C)o2)cc1 | 6 | 19 | 102* | 3 | 135*
O=c1c(Cl)c(Cl)cnn1-c1ccccc1 | 3 | 90* | 101* | -42 | 96*
O=C(C1=NN[C@@H]2C(=O)N(Cc3ccccc3)C(=O)[C@H]12)c1ccc([N+](=O)[O-])cc1 | . | . | -9 | . | .
CCOC(=O)c1cnc(-n2nc(C)cc2C)nc1Nc1ccc(O)cc1 | . | . | 104* | . | 110*
COC(=O)Nc1ccc(S(=O)(=O)Nc2cnc3ccccc3n2)cc1 | -3 | -7 | 0 | 1 | .
CS(=O)(=O)c1nc(-c2ccccc2)cc(C(F)(F)F)n1 | 34 | 2 | . | -44 | 117*
COc1ccc(-c2nc(-c3ccc(NC(=O)c4ccc(Br)o4)cc3)no2)cc1OC | -27 | -4 | 103* | 4 | 110*
Cc1cccc(NC(=O)C2(C)CC3c4ccccc4C2c2ccccc23)c1 (centres undefined) | 7 | 0 | 103* | 9 | -9
CCC(=O)Nc1nc(C)c(-c2csc(Nc3ccc(S(=O)(=O)Nc4cc(C)on4)cc3)n2)s1 | -2 | -5 | 1 | 8 | .
COc1ccc2nc(-c3ccc(Cl)cc3)cc(C(=O)O)c2c1 | . | . | -15 | . | .
Cc1ccc2c(c1)c(CC(=O)Nc1ccc(F)cc1)c(C(=O)O)n2C | 3 | -9 | 37 | 4 | .
CCN(C(=O)COC(=O)c1ccc(Br)o1)C1CCCCC1 | 12 | -3 | 6 | 13 | .
COc1cccc2cc(/C(=N/O)c3ccccc3)oc12 | 28 | 1 | -6 | -9 | .
COc1ccccc1-c1cc(C(F)(F)F)nc(S(=O)(=O)CCCC(=O)N2CCOCC2)n1 | 0 | 100* | . | -31 | 67
COc1cc(S(=O)(=O)N(Cc2ccccc2)CC2CCCO2)ccc1-n1cnnn1 (centres undefined) | 28 | 7 | -5 | -3 | .
COc1ccccc1NCC(O)COc1ccc(C(C)(C)C)cc1 (centres undefined) | 26 | -6 | 105* | -33 | 120*
CCc1nnc(NC(=O)c2ccc(S(=O)(=O)N3CCN(Cc4ccccc4)CC3)cc2)s1 | 5 | -4 | 97* | -2 | 1
CC(Sc1nnc(-c2ccccc2)c(-c2ccccc2)n1)C(=O)N1CCc2ccccc21 (centres undefined) | -4 | 47 | 4 | 9 | .
Cc1cc(Br)cnc1NC(=S)Nc1ccc(F)cc1F | 16 | -4 | -19 | 0 | .
SMILES | WT yeast gro inh | Lmaj promast | CHOP inh | Arbovirus anti | CHOP confirm
O=C(c1cccc(F)c1)N1CCC(c2nc3ccccc3s2)CC1 | 9 | 4 | -1 | 9 | .
C=CCSc1nc2ccccc2n1C(=O)/C=C/c1cc(OC)c(OC)c(OC)c1 | . | 5 | 111* | -48 | 109*
CNC(=O)/C(C#N)=C/c1ccc(-c2ccc(Cl)cc2)o1 | 8 | 5 | 97* | 3 | -17
Cc1ccccc1NC(=O)C(=Cc1ccc(C(=O)O)cc1)C(=O)Nc1ccccc1C | -12 | 23 | 103* | -1 | -22
O=C(O)CCN1C(=O)/C(=C/c2cn(-c3ccccc3)nc2-c2cccs2)SC1=S | -5 | -4 | 102* | -12 | -4
O=C(CN1C(=O)c2ccccc2S1(=O)=O)NC(Nc1ccccc1F)C(Cl)(Cl)Cl (centres undefined) | 9 | -11 | 15 | 0 | .
CN(CC(=O)Nn1cnnc1)S(=O)(=O)c1ccccc1 | -20 | -4 | 2 | 10 | .
COc1ccc(-c2nc(SCc3ccccc3)n(C(=O)c3ccco3)n2)cc1 | 13 | 2 | 12 | -12 | .
O=C(COCC(=O)Nc1cccc(C(F)(F)F)c1)Nc1cccc(C(F)(F)F)c1 | 18 | -1 | 103* | -14 | 116*
CC(C)(C)n1nnnc1C(c1cccs1)N1CCN(c2ccccc2)CC1 (centres undefined) | 27 | 6 | 35 | 5 | .
O=C(OCn1ncc(Br)c(Br)c1=O)c1ccccc1Cl | 80 | 101* | 111* | -45 | 124*
COCCNc1ccc(-c2nn(C)c(=O)c3ccccc23)cc1[N+](=O)[O-] | . | . | 16 | . | .
O=c1[nH]c2cc3c(cc2cc1C(c1nnnn1Cc1ccccc1)N1CCCCCC1)OCCO3 (centres undefined) | 2 | 3 | 101* | 4 | 29
O=C(Nc1cc(C(F)(F)F)ccc1N1CCOCC1)c1ccccc1F | 43 | 0 | 67 | -6 | .
C=CCSc1nnc(CNC(=O)c2ccc(Cl)cc2)n1CC | 3 | 0 | -7 | 3 | .
COc1cccc2sc(NC(=O)c3ccc(Br)s3)nc12 | 27 | 15 | 104* | -15 | 48
CC(C)(C)OC(=O)N[C@@H](Cc1ccccc1)c1nnc(S(=O)(=O)Cc2ccccc2)o1 | 20 | -5 | 109* | 5 | 125*
COc1ccc(C(C#N)c2ccc(=O)[nH]n2)cc1 (centres undefined) | 5 | -4 | -18 | -3 | .
O=C(c1ccccc1Oc1ccccc1)N1CCN(c2ccccc2F)CC1 | 6 | 13 | 63 | 5 | .
Cc1ccc(OCc2nc(-c3ccc(Cl)cc3)n[nH]2)cc1 | 4 | 1 | 100* | -6 | 34
CCOc1cc(/C=N/NC(=O)COc2cccc(C)c2)ccc1OC(=O)c1cccs1 | 3 | -1 | 106* | 3 | 94*
CC1(C)Cc2nc(Cl)c(C(N)=O)cc2CO1 | . | . | -6 | . | .
CCOC(=O)c1oc2ccc(/C=N/O)c(Cl)c2c1C | 4 | -8 | 104* | -20 | 17
Cn1c(=O)c([N+](=O)[O-])c(-n2ccnc2)c2ccccc21 | -4 | 6 | 103* | -6 | -90
CN(C)c1ccc(/C=C2\SC(=O)N(CCc3nnc(N)s3)C2=O)cc1 | . | . | 100* | . | 127*
c1ccc2c(c1)oc1c(N3CCOCC3)ncnc12 | 52 | -3 | 10 | 9 | .
CCCCNS(=O)(=O)c1ccc2nc(-c3cccnc3)cc(C(=O)NC3CCCC3)c2c1 | . | . | 102* | . | 107*
CCCOc1ccc(N2C(=O)CC(SC(=NC)Nc3ccc(F)cc3)C2=O)cc1 (centres undefined) | 15 | -6 | 100* | -10 | 100*
